Source: PubChem
CtBP-E1A blk: qHTS Assay for Inhibitors of the CtBP/E1A Interaction; 340,000 compounds, 0.49% hits; activity change, % (concentration not given with the values); AlphaScreen GST-E1A/His-CtBP binding, 1536-well; hits give low values; in the data active means activity change below about -65%; inconclusive means mostly about -30% to -63%; further: on the % scale 0 is the no-effect control and ±100 the full control effect
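AlphaScreen with 125 nM GST-E1A and 125 nM His-CtBP (5X stocks) in Tris pH 8.0, 300 mM NaCl, BSA, Tween 20, TCEP. Compounds preincubated 2 h at 37 deg C, then glutathione donor/nickel acceptor beads added for 1 h at 37 deg C in dark.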
Six1-Eya2 blk: qHTS Assay for Inhibitors of the Six1/Eya2 Interaction | AlphaScreen GST-Six1/His-Eya2 binding, biochemical; hits give low values | AID 651725, 2012 | activity change, % (test concentration not listed) | 360,000 compounds, 0.56% hits | Homeobox protein SIX1 (Homo sapiens) + Protein phosphatase EYA2 (Homo sapiens), …; in the data active means activity change below about -65%; inconclusive means mostly about -30% to -63%; further: on the % scale 0 is the no-effect control and ±100 the full control effect
Target sequence (O00167 whole entry, looked up): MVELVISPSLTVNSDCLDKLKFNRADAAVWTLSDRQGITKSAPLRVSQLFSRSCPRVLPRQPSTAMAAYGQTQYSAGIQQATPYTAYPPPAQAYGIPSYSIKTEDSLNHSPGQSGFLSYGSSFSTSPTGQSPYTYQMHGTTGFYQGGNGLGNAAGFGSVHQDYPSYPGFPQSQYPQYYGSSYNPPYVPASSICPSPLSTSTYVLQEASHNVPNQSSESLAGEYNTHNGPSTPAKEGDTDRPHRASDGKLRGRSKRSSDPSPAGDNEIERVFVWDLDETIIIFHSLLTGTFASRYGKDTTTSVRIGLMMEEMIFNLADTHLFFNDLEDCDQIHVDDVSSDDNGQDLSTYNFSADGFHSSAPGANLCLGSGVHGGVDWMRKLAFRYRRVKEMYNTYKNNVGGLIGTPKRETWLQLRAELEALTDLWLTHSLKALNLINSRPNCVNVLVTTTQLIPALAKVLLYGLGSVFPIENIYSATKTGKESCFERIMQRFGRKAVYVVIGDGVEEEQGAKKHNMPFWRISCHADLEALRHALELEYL
Target sequence (Q15475 whole entry, looked up): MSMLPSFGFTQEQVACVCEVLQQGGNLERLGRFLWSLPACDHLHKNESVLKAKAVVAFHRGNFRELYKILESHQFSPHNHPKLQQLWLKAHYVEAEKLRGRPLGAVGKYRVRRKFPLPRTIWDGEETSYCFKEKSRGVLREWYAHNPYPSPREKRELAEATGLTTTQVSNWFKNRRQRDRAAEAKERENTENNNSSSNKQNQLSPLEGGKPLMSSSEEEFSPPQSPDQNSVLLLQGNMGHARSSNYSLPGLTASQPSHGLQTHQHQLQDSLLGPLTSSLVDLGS
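AlphaScreen with GST-Six1 and His-Eya2 (5X mix: 250 nM and 500 nM), glutathione donor and nickel acceptor beads; buffer 50 mM Tris pH 8.0, 300 mM NaCl, 1 mM TCEP; 1 h at 37 C in the dark.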
Gal4-VP16 FLuc: VP16 counterscreen qHTS for inhibitors of ROR gamma transcriptional activity. AID 2546, 2010. 310,000 compounds, 3.5% hits. Drosophila S2 Gal4-VP16 UAS-luciferase, luminescence, 20 h. Potency, µM (series often up to 53.6 µM), inactives show at the highest dose activity, negative = inhibition, most hits filed as inhibitors;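 further: Gal4-VP16 expression switched on by copper sulfate through the metallothionein promoter; potency means the concentration at half of the fitted maximal effect; on the % scale 0 is the no-effect control and ±100 the full control effect; nearly all actives have a fitted effect of over 50% in size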
RORgamma inh: qHTS for inhibitors of ROR gamma transcriptional activity; Nuclear receptor ROR-gamma (Mus musculus), P51450; Drosophila S2 Gal4-RORgamma UAS-luciferase reporter, 20 h; Potency, µM (highest dose often 53.6 µM), inactives show at the top dose activity change, negative = inhibition, usual class: inhibitors; 310,000 compounds, 5.4% hits; AID 2551, 2010; further: potency means the concentration at half of the fitted maximal effect; on the % scale 0 is the no-effect control and ±100 the full control effect; nearly all actives have a fitted effect of over 60% in size
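Compounds are pin-transferred onto Drosophila Schneider cells expressing a copper-inducible Gal4–ROR gamma transactivation domain fusion. After 1 hr, copper sulfate is added to 700 uM final; luciferase is read 20 hr later.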
p53 reactivator: qHTS assay for re-activators of p53 using a Luc reporter | H1299 p53-A138V BP100-luciferase reporter, luminescence, 24 h | Potency, µM (highest dose often 92.2 µM), for the others: at the highest dose activity change, positive = activation, actives largely listed as activators | 320,000 compounds, 0.063% hits; further: potency means the concentration at half of the fitted maximal effect; % of control where 0% means no effect; nearly all actives have a fitted effect of over 45% in size
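p53-null H1299 cells stably carrying temperature-sensitive p53-A138V and a BP100-luciferase reporter were pinned with compounds (4-point, 1:5 series) and held 24 hrs at 37 deg C. Luminescence was read 10 min after detection reagent.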
Starred values were filed as active, the others as inactive; ? = inconclusive; . = no result given; [ ] = another dose, or the depositor's remark. The list is not random: actives were taken first. Their share in the collection is about 5.4%. Unless noted, the call rests on the fitted dose curve; in most records, active means well fitted curve in the direction sought with a large enough effect; inconclusive means small, poorly fitted or top-dose-only effect, or another doubt; inactive means no such curve, though single readings can be large; an effect the other way counts as inactive or inconclusive.

SMILES | CtBP-E1A blk | Six1-Eya2 blk | Gal4-VP16 FLuc | RORgamma inh | p53 reactivator
CC(=O)N/C(=C/c1ccc([N+](=O)[O-])cc1)C(=O)O | 18 | 6 | 1% | -11% | 1%
O=C(CCCOc1ccc(Cl)cc1Cl)Nc1ccccn1 | 2 | 10 | -12% | 36% | 4%
Cc1cc(Nc2ccccc2)c2c([N+](=O)[O-])ccc(C)c2n1 | -9 | -6 | 35µM* | ? | 2%
CCOc1cc(NC(=S)NCc2ccco2)c(OCC)cc1NC(=O)C1CC1 | -2 | -9 | ? | 11µM* | 2%
COc1ccc(CN(C)C(C)C(=O)Nc2ccc(S(=O)(=O)N3CCCC3)cc2)c(OC)c1OC (configuration not stated) | . | . | 0% | 30% | -5%
C[C@H](NC(=O)c1nc[nH]c1C(=O)N[C@@H](C)C(=O)OCc1ccccc1)C(=O)OCc1ccccc1 | 1 | -7 | ? | 13µM* | .
O=C(Nc1ccccc1)N1CCC2(CC1)CCN(C(=O)c1ccco1)CC2 | . | . | ? | 17% | .
C/C(=N\NC(=O)c1cccc(Br)c1)c1ccccn1 | -3 | -90* | 0.028µM* | 0.1µM* | ?
CSc1nc(-c2ccc(Cl)cc2Cl)[nH]c(=O)c1C#N | ? | -72* | -3% | 3% | -5%
C/C(=N\NC(=S)NCc1ccccc1)c1ccc2c(c1)OCCO2 | . | -8 | 8.9µM* | 2.8µM* | 18%
Clc1cnc(N/N=C/c2ccco2)c(Cl)c1 | -4 | 5 | 13µM* | 5.6µM* | ?
C(=C\c1nc(-c2ccccc2)oc1Nc1ccc2ccccc2c1)/c1ccccc1 | . | . | -8% | -6% | .
O=S(=O)(c1ccccc1)N1CCN(S(=O)(=O)c2ccccc2)C1 | 3 | 5 | 9% | 5% | -11%
CCn1c(CNC(=O)COc2ccc(C(C)C)cc2)nnc1SCC(=O)Nc1ccccc1C(C)C | 0 | 4 | 20µM* | 31% | -1%
N#CC(C#N)=C1C=CC=CN1/C(=C\c1ccco1)C(=O)c1ccccc1 | -5 | -21 | 1.8µM* | 5µM* | -35%
COc1cc(Br)c(/C=C/c2ccc3cccc(O)c3n2)cc1OC | . | 0 | 3.2µM* | 2.8µM* | 2%
CCOC(=O)C1=C(COC(=O)C2(C)CC2(Cl)Cl)NC(=O)NC1c1ccccc1 (configuration not stated) | 14 | -2 | -3% | 17% | -2%
CCCCc1nc(SCC(=O)N2CCOCC2)c2c(=O)n(C)c(=O)n(C)c2n1 | -3 | -7 | -2% | 8% | -14%
Cn1c(CNC(=O)c2ccco2)nnc1SCC(=O)c1ccccc1 | 8 | -4 | 18% | 28µM* | 10%
CCOC(=O)c1c(-c2ccccc2)csc1NC(=O)CCN1C(=O)c2ccccc2C1=O | 7 | 0 | -5% | 25% | -3%
Cn1c(C2CCCCC2)nc2ccccc21 | -16 | 23 | ? | 11µM* | 5%
CC(=O)Nc1nnc(-c2ccc3c(c2)CCCC3)o1 | -4 | -13 | 3.5µM* | 7.1µM* | ?
Cc1ccc(NC(=S)Nc2ccc(S(=O)(=O)Nc3ncccn3)cc2)c(C)c1 | 0 | 2 | -19% | 13µM* | 5%
O=C(Nc1nc2c(s1)CN(Cc1ccccc1)CC2)C1CCC1 | -16 | -15 | 11% | -5% | 6%
c1ccc2c(c1)[nH]c1c3ccccc3sc21 | . | -5 | 15% | -12% | 11%
SMILES | CtBP-E1A blk | Six1-Eya2 blk | Gal4-VP16 FLuc | RORgamma inh | p53 reactivator
CCCOc1ccc(C(=O)NNC(=S)NC(=O)c2cc(-c3ccc(Cl)cc3)nc3ccccc23)cc1 | -7 | -7 | ? | 0.11µM* | 20%
COc1ccc(CNC(=O)/C(C)=C\C(=O)O)cc1 | 4 | -1 | 10µM* | 5.6µM* | 28%
COc1ccc(CSCCNC(=S)Nc2ccccc2)cc1Cl | -1 | -11 | ? | 4.5µM* | -1%
O=C(Nc1ccccc1)Nc1ccccn1 | 7 | 0 | 16% | 39% | ?
O=C(CCCCC(=O)NN=Cc1ccccc1O)NN=Cc1ccccc1O | -13 | -15 | . | . | .
CC(=O)c1csc(CS(=O)(=O)c2ccccn2)n1 | . | 0 | -8% | 16% | 0%
Cc1c(Cl)cccc1NC(=S)NN1CCOCC1 | 7 | -1 | ? | 10µM* | -1%
COc1ccc(/C=C/c2nc3cc(-c4ccccc4)ccc3o2)cc1O | 14 | 13 | ? | 32µM* | -15%
Cc1cc(F)ccc1S(=O)(=O)N1CCCOC1CNC(=O)C(=O)NCc1ccncc1 (configuration not stated) | 7 | 5 | 7% | -2% | -6%
COc1cccc(C=C2Cc3ccccc3C2=O)c1 | 8 | 3 | . | . | .
COc1cccc(OC)c1OCCCOc1cccc2cccnc12 | -4 | 6 | ? | ? | -2%
CC(C)(C)c1ccc(-n2ncc3c2CCCC3NC(=O)c2ccncc2)cc1 (configuration not stated) | 4 | 0 | . | . | .
COc1ccccc1N1C(=S)N=C(Nc2c(C)cccc2C)C12CCCC2 | -2 | 5 | ? | 7.9µM* | 3%
COc1cc2oc(=O)ccc2c(OC)c1CC(O)C(C)(C)O (configuration not stated) | 1 | 5 | -10% | -37% | -2%
Cc1ccc(-c2nn(-c3cccc(F)c3)cc2CN2CCN(c3ccccn3)CC2)o1 | -16 | ? | -19% | 9% | 7%
Cc1ccc(NC(=S)N(CCN2CCCCC2)Cc2ccco2)cc1Cl | 5 | 0 | ? | 14µM* | 0%
O=C(Nc1nnc(-c2ccccc2Cl)s1)c1ccccc1F | 4 | 4 | -1% | -14% | 6%
CCC(C)NC(=O)CSc1nc2ccccc2c(=O)n1Cc1ccc(OC)cc1 (configuration not stated) | 5 | 0 | 10µM* | 8% | 5%
CCCCCCCCn1ccc(=N)cc1 | -11 | -3 | 7.1µM* | ? | -8%
CC(=O)Nc1nc(-c2cc([N+](=O)[O-])cs2)cs1 | . | 4 | 2% | -27% | 4%
CN(CCc1ccccn1)C(=S)NC(=O)c1ccco1 | 15 | 4 | ? | 14µM* | 0%
